Results: PubChem BioAssay
Activity calls are given as the source filed them.

Tests used:
[1] = optical density shifts of acrAB sulA E. coli – strain DRC41, OD650, 48 h, E. coli filamentation inducer project, primary screen (AID 1152); details: higher = more signal, called active from +8 up or from −8 down;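 further: E. coli MC1000 strain DRC41 lacking acrAB efflux pump and sulA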
[2] = probe aLefty1 binding on compound microarray – biochemical, small-molecule microarray, 635/667 nm fluorescence, primary screen (AID 1153); details: higher = more signal;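 further: score merges spot fluorescence with signal-to-noise ratio from the scanned slide images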
[3] = plasmodial surface anion channel blockers, osmotic lysis – cell-based, P. falciparum Indochina, OD700, 1 h, primary screen (AID 1154); details: P. falciparum Indochina infected RBC osmotic lysis, higher = more signal, called active from +8 up or from −8 down
[4] = plasmodial surface anion channel blockers, osmotic lysis – cell-based, P. falciparum Indochina, OD700, 2 h, primary screen (AID 1155);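 further: lysis reports solute entry through the parasite surface anion channel PSAC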; details: P. falciparum Indochina infected erythrocytes, higher = more signal, called active from +8 up or from −8 down
[5] = changes in parasitized red cell lysis, either direction – P. falciparum Indochina, OD700, 3 h, PSAC antagonist project, primary screen (AID 1156); details: P. falciparum-infected erythrocytes, osmotic lysis, higher = more signal, called active from +8 up or from −8 down
[6] = plasmodial surface anion channel blockers, osmotic lysis – cell-based, P. falciparum Indochina, OD700, 18 h, primary screen (AID 1157); details: P. falciparum Indochina infected erythrocytes, osmotic lysis OD700, 18 h; higher = more signal, called active from +8 up or from −8 down
[7] = S6 kinase pathway phospho-S6 level changes – cell-based, A549, cytoblot, luminescence, serum-stimulated, primary screen (AID 1158); details: 5 h, higher = more signal;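 further: serum-stimulated A549 lung adenocarcinoma cells; signal is phosphorylated S6 detected by cytoblot immunostaining with HRP secondary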
[8] = molecular target: NADPH oxidase 2 (Homo sapiens) (UniProt P04839); test: compounds shifting NOX2 Amplex Red fluorescence – cell-based, HEK293-NOX2, PMA-stimulated, NOX inhibitor project, primary screen (AID 1159); details: 45 min, higher = more signal, called active from +8 up or from −8 down; further: test concentration not given here
[9] = molecular target: NADPH oxidase 4 (Homo sapiens) (UniProt Q9NPH5); test: compounds shifting NOX4 Amplex Red fluorescence – cell-based, HEK293-NOX4, tetracycline-induced, NOX inhibitor project, primary screen (AID 1160); details: HEK293-NOX4, Amplex Red H2O2 fluorescence, 45 min; higher = more signal, called active from +8 up or from −8 down
[10] = molecular target: NADPH oxidase 5 (Homo sapiens) (UniProt Q96PH1); test: compounds shifting NOX5 Amplex Red fluorescence – cell-based, HEK293-NOX5, NOX inhibitor project, primary screen (AID 1161); details: HEK293-NOX5, ionomycin, 45 min, higher = more signal
Sequence of NADPH oxidase 5 (Homo sapiens) (Q96PH1 whole entry, looked up): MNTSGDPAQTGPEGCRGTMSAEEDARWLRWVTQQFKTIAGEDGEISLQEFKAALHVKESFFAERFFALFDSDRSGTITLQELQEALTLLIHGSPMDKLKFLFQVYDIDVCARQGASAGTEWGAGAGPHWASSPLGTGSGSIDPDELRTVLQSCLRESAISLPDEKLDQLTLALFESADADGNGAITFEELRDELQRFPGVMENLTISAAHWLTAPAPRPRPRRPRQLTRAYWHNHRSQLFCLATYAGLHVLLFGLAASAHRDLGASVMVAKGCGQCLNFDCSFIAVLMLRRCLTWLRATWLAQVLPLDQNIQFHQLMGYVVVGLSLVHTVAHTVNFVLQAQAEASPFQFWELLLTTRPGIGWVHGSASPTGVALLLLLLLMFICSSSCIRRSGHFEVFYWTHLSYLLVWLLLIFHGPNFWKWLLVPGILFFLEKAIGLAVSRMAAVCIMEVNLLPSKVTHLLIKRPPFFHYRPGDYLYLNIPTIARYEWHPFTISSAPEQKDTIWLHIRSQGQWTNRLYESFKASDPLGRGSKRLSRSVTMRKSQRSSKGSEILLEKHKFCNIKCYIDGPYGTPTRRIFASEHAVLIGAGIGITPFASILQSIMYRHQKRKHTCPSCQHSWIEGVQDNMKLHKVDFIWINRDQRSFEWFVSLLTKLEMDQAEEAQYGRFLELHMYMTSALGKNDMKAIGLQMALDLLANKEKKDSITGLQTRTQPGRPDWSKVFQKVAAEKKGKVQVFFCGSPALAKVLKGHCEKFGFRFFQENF

Sequence of NADPH oxidase 2 (Homo sapiens) (P04839 whole entry, looked up): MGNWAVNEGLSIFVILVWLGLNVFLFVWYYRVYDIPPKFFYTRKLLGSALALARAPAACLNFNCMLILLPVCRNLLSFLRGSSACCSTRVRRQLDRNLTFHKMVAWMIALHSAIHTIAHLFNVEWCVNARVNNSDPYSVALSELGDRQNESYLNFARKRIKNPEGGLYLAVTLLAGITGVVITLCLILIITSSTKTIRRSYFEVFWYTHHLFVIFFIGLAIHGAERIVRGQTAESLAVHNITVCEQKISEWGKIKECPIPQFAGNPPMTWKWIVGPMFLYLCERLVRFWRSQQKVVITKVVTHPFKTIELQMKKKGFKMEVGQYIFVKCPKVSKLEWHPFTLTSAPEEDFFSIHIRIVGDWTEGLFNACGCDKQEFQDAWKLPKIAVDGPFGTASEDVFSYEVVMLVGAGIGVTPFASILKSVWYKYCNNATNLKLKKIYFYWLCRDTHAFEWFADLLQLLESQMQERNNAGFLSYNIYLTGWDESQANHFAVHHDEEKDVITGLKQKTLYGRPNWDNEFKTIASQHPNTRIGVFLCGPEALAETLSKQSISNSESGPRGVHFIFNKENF
Sequence of NADPH oxidase 4 (Homo sapiens) (Q9NPH5 whole entry, looked up): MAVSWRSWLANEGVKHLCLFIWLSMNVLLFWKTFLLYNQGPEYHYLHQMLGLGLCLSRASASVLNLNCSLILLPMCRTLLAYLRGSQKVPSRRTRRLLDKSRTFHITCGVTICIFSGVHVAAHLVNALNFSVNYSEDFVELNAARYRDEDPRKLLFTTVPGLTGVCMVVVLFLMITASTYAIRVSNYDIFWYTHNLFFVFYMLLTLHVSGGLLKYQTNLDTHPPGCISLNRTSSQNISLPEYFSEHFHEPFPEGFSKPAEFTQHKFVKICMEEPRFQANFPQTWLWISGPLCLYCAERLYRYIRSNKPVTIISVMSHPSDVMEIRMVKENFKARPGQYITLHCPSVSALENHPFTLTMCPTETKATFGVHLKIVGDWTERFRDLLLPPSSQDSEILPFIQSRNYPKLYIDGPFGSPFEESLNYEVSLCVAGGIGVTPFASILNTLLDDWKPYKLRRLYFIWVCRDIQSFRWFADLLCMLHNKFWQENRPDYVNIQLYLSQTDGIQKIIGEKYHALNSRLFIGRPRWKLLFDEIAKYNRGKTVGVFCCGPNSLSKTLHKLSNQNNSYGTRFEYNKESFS

In the case of `CC(C)(C)OC(=O)N1[C@@H](C=C(Br)Br)COC1(C)C`, the z-score [1] is reported as 1.98 (inactive), the composite z-score [2] is reported as -0.147 and the z-score [3] is reported as -0.794 (inactive). The z-score [4] was -1.16 (inactive), the z-score [5] was -0.884 (inactive) and the z-score [6] was -1.66 (inactive). The z-score [7] was 0.855, the z-score [8] was 2.82 (inactive) and the z-score [9] was 0.4 (inactive). It also gave a z-score [10] of -0.152.

For `O=C1NC(=O)C2C1C=CC(C(O)C1CCCCC1)N2Nc1ccccn1` (stereo not given), the z-score [1] was -1.72 (inactive), the composite z-score [2] was -0.0779 and the z-score [3] was 0.188 (inactive). The z-score [4] was 0.567 (inactive), the z-score [5] was -0.489 (inactive) and the z-score [6] was 0.433 (inactive). For the same compound, the z-score [7] was -0.621, the z-score [8] was -1.2 (inactive) and the z-score [9] was -3.29 (inactive). For the same compound, the z-score [10] was -2.69.

In the case of `CC[C@@H](O[Si](C#C[Si](C(C)C)(C(C)C)C(C)C)(C(C)C)C(C)C)c1cn(Cc2cccc(Cl)c2)nn1`, the z-score [1] is reported as 1.2 (inactive), the composite z-score [2] is reported as 0.106 and the z-score [3] is reported as -0.0842 (inactive). The z-score [4] was 0.523 (inactive), the z-score [5] was -0.559 (inactive) and the z-score [6] was 0.0622 (inactive). For the same compound, the z-score [7] was -0.559, the z-score [8] was -0.16 (inactive) and the z-score [9] was -0.839 (inactive). For the same compound, the z-score [10] was -1.62.

In the case of `C=C[C@H](OC)[C@@H](O)c1ccc(OC)c(O)c1`, the z-score [1] is reported as 0.169 (inactive), the composite z-score [2] is reported as -0.169 and the z-score [3] is reported as -0.258 (inactive). The z-score [4] was 0.352 (inactive), the z-score [5] was -0.658 (inactive) and the z-score [6] was 0.207 (inactive). The z-score [7] was -0.425, the z-score [8] was -2.15 (inactive) and the z-score [9] was -0.986 (inactive). It also gave a z-score [10] of -0.556.

In the case of `CC(=O)NCCCC[C@@H]1NC(=O)[C@H]2C[C@@H](C(=O)O)[C@@H](c3cccc(OCCO)c3)N2C1=O`, the z-score [1] is reported as -0.442 (inactive), the composite z-score [2] is reported as 0.189 and the z-score [3] is reported as 1.15 (inactive). The z-score [4] was 0.821 (inactive), the z-score [5] was -1.42 (inactive) and the z-score [6] was 0.253 (inactive). The z-score [7] was 0.435, the z-score [8] was 0.956 (inactive) and the z-score [9] was 0.197 (inactive). For the same compound, the z-score [10] was -0.0358.

With `COc1c(C)cc(-c2nc(-c3ccccc3)c3c(c2C)CO[Si]3(C(C)C)C(C)C)cc1C` the z-score [1] was -1.31 (inactive), the composite z-score [2] was 0.0505 and the z-score [3] was 0.614 (inactive). For the same compound, the z-score [4] was 0.521 (inactive), the z-score [5] was -0.81 (inactive) and the z-score [6] was 0.261 (inactive). For the same compound, the z-score [7] was 0.564, the z-score [8] was -0.41 (inactive) and the z-score [9] was 0.529 (inactive). For the same compound, the z-score [10] was -2.03.

For `CC1CC/C=C\[C@H]2OC34C=CCN(CCN5CCOCC5)C(=O)[C@H]3N(C(CO)C(C)C)C(=O)[C@@H]4C2C(=O)O1` (stereo not given in full), the z-score [1] was -0.481 (inactive), the composite z-score [2] was -0.247 and the z-score [3] was 1.94 (inactive). For the same compound, the z-score [4] was -0.184 (inactive), the z-score [5] was 0.927 (inactive) and the z-score [6] was 0.233 (inactive). For the same compound, the z-score [7] was -0.69, the z-score [8] was 1.13 (inactive) and the z-score [9] was -0.728 (inactive). For the same compound, the z-score [10] was 1.91.

For `CC1(C)OB(/C=C\CC(OC(=O)c2ccncc2)c2ccccc2)OC1(C)C` (stereo not given), the z-score [1] was -0.318 (inactive), the composite z-score [2] was 1.24 and the z-score [3] was 0.777 (inactive). For the same compound, the z-score [4] was -0.854 (inactive), the z-score [5] was -0.66 (inactive) and the z-score [6] was -0.678 (inactive). For the same compound, the z-score [7] was -0.119, the z-score [8] was -2.45 (inactive) and the z-score [9] was 0.637 (inactive). It also gave a z-score [10] of -5.03.

For `CN(C)C(=O)[C@]1(CCS(=O)(=O)c2ccccc2)N=C(c2ccc(OCCCO)cc2)O[C@@H]1c1ccccc1CN=[N+]=[N-]`, the z-score [1] was 0.0558 (inactive), the composite z-score [2] was 0.342 and the z-score [3] was 25.5 (active). The z-score [4] was 14.6 (active), the z-score [5] was 1.47 (inactive) and the z-score [6] was 1.57 (inactive). For the same compound, the z-score [7] was 0.131, the z-score [8] was -0.163 (inactive) and the z-score [9] was 2.09 (inactive). For the same compound, the z-score [10] was -0.658.

For `COc1ccc(C#Cc2ccc3c(c2)[C@]2(C(=O)N3)[C@H](c3ccccc3OCCO)N3[C@H](c4ccccc4)[C@H](c4ccccc4)OC(=O)[C@H]3[C@@H]2C(=O)NC[C@H](O)c2ccccc2)cc1`, the z-score [1] was 1.21 (inactive), the composite z-score [2] was 0.0147 and the z-score [3] was 1.71 (inactive). The z-score [4] was 1.71 (inactive), the z-score [5] was 0.0857 (inactive) and the z-score [6] was 1.2 (inactive). For the same compound, the z-score [7] was 0.138, the z-score [8] was 1.78 (inactive) and the z-score [9] was 0.243 (inactive). For the same compound, the z-score [10] was 1.32.

In the case of `CCOC(=O)C1=CC[C@@H](c2ccccc2)N(S(=O)(=O)c2ccc(C)cc2)[C@@H]1C#N`, the z-score [1] is reported as 0.49 (inactive), the composite z-score [2] is reported as 0.082 and the z-score [3] is reported as 4.46 (inactive). The z-score [4] was 0.804 (inactive), the z-score [5] was 0.0758 (inactive) and the z-score [6] was 1 (inactive). The z-score [7] was -0.268, the z-score [8] was 0.224 (inactive) and the z-score [9] was -0.615 (inactive). It also gave a z-score [10] of -0.14.

With `COC(=O)C(CC#Cc1ccc2c(c1)[C@]1(C(=O)N2)[C@H](C(N)=O)[C@H]2C(=O)O[C@H](c3ccccc3)[C@H](c3ccccc3)N2[C@@H]1c1ccccc1OCCO)C(=O)OC` the z-score [1] was 0.879 (inactive), the composite z-score [2] was 0.0622 and the z-score [3] was 14.2 (active). For the same compound, the z-score [4] was 3.83 (inactive), the z-score [5] was 1.02 (inactive) and the z-score [6] was 1.47 (inactive). For the same compound, the z-score [7] was -0.127, the z-score [8] was 1.9 (inactive) and the z-score [9] was 0.723 (inactive). For the same compound, the z-score [10] was 0.904.

With `COC(=O)c1c2oc(c1C(=O)OC)C(=O)N[C@H](Cc1ccccc1)Cn1cc(nn1)C1(CCCCC1)NC(=O)N[C@H](CO)CC2` the z-score [1] was 2.53 (inactive), the composite z-score [2] was -0.104 and the z-score [3] was 0.96 (inactive). The z-score [4] was 0.166 (inactive), the z-score [5] was 0.789 (inactive) and the z-score [6] was 0.286 (inactive). The z-score [7] was 0.274, the z-score [8] was -0.0295 (inactive) and the z-score [9] was 1.77 (inactive). The z-score [10] was 0.431.
